Experimental data taken from PubChem BioAssay (Tox21).
Records with an inconclusive call do not appear. Calls of active or inactive are those of the source. Calls come from the whole dose curve. Positions of bridges follow the written chain, without caps; N, C: chain ends. Non-standard residues stand in square brackets, D forms with d. Residues, ends and D or L forms follow the SMILES beside them. *: point of attachment. Sta = CC(C)C[C@H](N)[C@@H](O)CC(=O)O; hArg = N=C(N)NCCCC[C@H](N)C(=O)O; Isovaleryl = CC(C)CC(=O)*; Mpa = O=C(O)CCS

Tests used:
[1] = target: Acetylcholinesterase (Homo sapiens) (UniProt P22303); assay: Acetylcholinesterase (AChE) small molecule antagonists: colormetric cell-based qHTS assay (AID 1347395); note: nearly all actives have a fitted effect of over 30% in size; note: potency is the fitted concentration of half-maximal effect
Sequence of Acetylcholinesterase (Homo sapiens) (P22303 whole entry, looked up): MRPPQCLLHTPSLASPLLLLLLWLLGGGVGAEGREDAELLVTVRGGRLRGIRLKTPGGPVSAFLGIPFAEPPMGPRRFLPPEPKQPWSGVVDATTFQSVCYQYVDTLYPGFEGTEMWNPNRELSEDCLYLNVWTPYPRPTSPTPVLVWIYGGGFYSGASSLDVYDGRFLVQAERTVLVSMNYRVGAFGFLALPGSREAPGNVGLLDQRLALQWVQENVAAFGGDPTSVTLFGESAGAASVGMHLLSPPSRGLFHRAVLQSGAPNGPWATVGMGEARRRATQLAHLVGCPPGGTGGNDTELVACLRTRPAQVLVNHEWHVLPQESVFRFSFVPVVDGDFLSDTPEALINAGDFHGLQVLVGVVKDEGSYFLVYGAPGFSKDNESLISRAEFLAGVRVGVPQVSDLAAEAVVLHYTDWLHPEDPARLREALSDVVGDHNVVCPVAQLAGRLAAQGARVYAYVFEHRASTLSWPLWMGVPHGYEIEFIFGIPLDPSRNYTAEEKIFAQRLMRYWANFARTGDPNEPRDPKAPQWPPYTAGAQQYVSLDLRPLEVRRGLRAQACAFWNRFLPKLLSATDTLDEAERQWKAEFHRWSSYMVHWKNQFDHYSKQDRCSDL
Method in brief: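 Colorimetric readout: DTNB quantifies thiocholine from acetylthiocholine hydrolysed by endogenous AChE of SH-SY5Y cells (2,000/well, plated overnight). Compound pretreatment 30 min, substrate incubation 90 min, both 37 C.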

[2] = target: Acetylcholinesterase (Homo sapiens) (UniProt P22303); assay: Acetylcholinesterase (AChE) small molecule antagonists: enzyme-based qHTS assay (AID 1347397); details: Potency: AChE enzyme activity inhibition; outcome: AChE enzyme activity inhibition; note: nearly all actives have a fitted effect of over 55% in size; note: potency is the fitted concentration of half-maximal effect
Method in brief: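 First, recombinant human AChE (50 mU/mL as dispensed) received test compound or DMSO. Second, plates stood 30 min at room temperature. Third, DTNB and acetylthiocholine were added, followed by 10 min at room temperature and colorimetric detection.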

[3] = target: Acetylcholinesterase (Homo sapiens) (UniProt P22303); assay: Acetylcholinesterase (AChE) small molecule antagonists: fluorescence cell-based qHTS assay (AID 1347398); details: Potency: AChE activity; outcome: AChE activity; note: nearly all actives have a fitted effect of over 50% in size; note: potency is the fitted concentration of half-maximal effect
Method in brief: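 Homogeneous quantitative HTS format. SH-SY5Y cells seeded at 2,000 per well settle overnight at 37 C. Compound pretreatment runs 30 min (37 C, 5% CO2); substrate/probe mix then reacts 40 min at RT before reading 490/520 nm.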

[4] = target: Acetylcholinesterase (Homo sapiens) (UniProt P22303); assay: Acetylcholinesterase (AChE) small molecule antagonists: enzyme-based qHTS assay with human liver microsomes (AID 1347399); details: Potency: qHTS inhibition; outcome: qHTS inhibition; note: nearly all actives have a fitted effect of over 60% in size
Method in brief: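 Recombinant human AChE (50 mU/mL in the enzyme mix) and human liver microsomes (0.25 mg/mL final) were preincubated with compound and NADPH (0.25 mg/mL final) for 30 min at 37 C. Acetylthiocholine/DTNB was then added; thiocholine was read colorimetrically after 10 min at room temperature.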

Measured: Potency

O=C(Nc1ncc([N+](=O)[O-])s1)c1cccs1
inactive: all assays above

CCCCCCOc1ccc(O)cc1
inactive: all assays above

C[C@]12CCC(=O)C=C1CC[C@@H]1[C@@H]2[C@@H](O)C[C@@]2(C)[C@H]1CC[C@]2(O)C(=O)COC(=O)CCC(=O)O
inactive: all assays above

O=C(Nc1ccccc1)c1cc(Cl)ccc1O
inactive: all assays above

CCOC(=O)CC(O)(CC(=O)OCC)C(=O)OCC
inactive: all assays above

NC(=O)[C@@H]1CSSCCC(=O)N[C@@H](CCCCN=C(N)N)C(=O)NCC(=O)N[C@@H](CC(=O)O)C(=O)N[C@@H](Cc2c[nH]c3ccccc23)C(=O)N2CCC[C@H]2C(=O)N1 ([Mpa][hArg]GDWPC-NH2; disulfide 1-7)
inactive: all assays above

Nc1ccc2c(O)cc(S(=O)(=O)O)cc2c1
inactive: all assays above

COC(=O)c1ccc(C)cc1
inactive: all assays above

CCCCC/C(=C\c1ccccc1)CO
inactive: all assays above

CCCCCCCCCCCCC(=O)O
inactive: all assays above

Nc1ccc(Oc2ccc(Cl)cc2)cc1
inactive: all assays above

Cc1cccc(N(C)C(=S)Oc2ccc3ccccc3c2)c1
inactive: all assays above

CCCC(=O)CC
inactive: all assays above

CCC(CC)C(=O)O
inactive: all assays above

NC[C@H](O)c1ccc(O)c(O)c1
inactive: all assays above

C/C=C/c1ccc(O)c(OC)c1
inactive: all assays above

Cc1c(C(C)C)c(=O)n(-c2ccccc2)n1C
inactive: all assays above

C[N+]1(C)CCC(=C(c2ccccc2)c2ccccc2)CC1
inactive: all assays above

CCCCCC1Nc2cc(C(F)(F)F)c(S(N)(=O)=O)cc2S(=O)(=O)N1 (stereo not given)
active: [1] 15.5 µM | [2] 21.9 µM | [3] 9.77 µM
inactive: [4]

CCCC(C)c1ccccc1O (stereo not given)
inactive: all assays above

O=C(O)CC(C(=O)O)S(=O)(=O)O (stereo not given)
inactive: all assays above

O=C1C=CC(=O)O1
inactive: all assays above

CC(C)(C)CC(C)(C)c1ccc(O)c(Cc2ccc(Cl)cc2Cl)c1
inactive: all assays above

N#Cc1cc(NC(=O)C(=O)O)c(Cl)c(NC(=O)C(=O)O)c1
inactive: all assays above

CC(=O)C(C)O (stereo not given)
inactive: all assays above

CC(C)=CCO
inactive: all assays above

CC(C)CC(=O)N[C@H](C(=O)N[C@H](C(=O)N[C@@H](CC(C)C)[C@@H](O)CC(=O)N[C@@H](C)C(=O)N[C@@H](CC(C)C)[C@@H](O)CC(=O)O)C(C)C)C(C)C (Isovaleryl-VV[Sta]A[Sta]-OH)
inactive: all assays above

Nc1ncn([C@@H]2O[C@H](CO)[C@@H](O)[C@H]2O)c(=O)n1
inactive: all assays above

C/C=C1/CC2C=CC1C2 (stereo not given)
inactive: all assays above

CCOC(=O)COc1ccc2c(C)c(CCN(CC)CC)c(=O)oc2c1Cl
active: [1] 13.8 µM | [2] 15.5 µM | [3] 6.92 µM
inactive: [4]

CCCCCCCCCCCCCCCCCCO
inactive: all assays above

COCN(COC)c1nc(N(COC)COC)nc(N(COC)COC)n1
inactive: all assays above

O=C(O)c1cc(O)c(O)c(O)c1
inactive: all assays above

COc1ccc(CCN(C)CCCN2CCc3cc(OC)c(OC)cc3CC2=O)cc1OC
inactive: all assays above

Fc1ccc(Br)cc1
inactive: all assays above

O=C1CCCCCCCCCCCCCCO1
inactive: all assays above

OCCN(CCO)c1cccc(Cl)c1
inactive: all assays above

Cc1cc2c(cc1S(N)(=O)=O)S(=O)(=O)CCC2
active: [1] 17.4 µM
inactive: all other assays above

NNC(=O)OCc1ccccc1
inactive: all assays above

O=Cc1ccccc1[N+](=O)[O-]
inactive: all assays above

OC1OC[C@@H](O)[C@H](O)[C@H]1O (stereo not given in full)
inactive: all assays above

C=C(C)C(=O)OCCOCCOCCOC(=O)C(=C)C
inactive: all assays above

O=C(O)CS
inactive: all assays above

FC(F)(Cl)C(F)(Cl)Cl
inactive: all assays above

CC(CN)CCCN (stereo not given)
inactive: all assays above

CCCCCCCCCCCC(=O)N(C)CC(=O)O
inactive: all assays above

CCCOc1ccc2nc(NC(=O)OC)[nH]c2c1
inactive: all assays above

CC(C)OC(=O)C(C)(C)Oc1ccc(C(=O)c2ccc(Cl)cc2)cc1
inactive: all assays above

CCC1CCC(CCC(=O)O)C1 (stereo not given)
inactive: all assays above

CC(CCc1ccc(O)cc1)NCCc1ccc(O)c(O)c1 (stereo not given)
inactive: all assays above

O=C(NC(Cc1cc(=O)[nH]c2ccccc12)C(=O)O)c1ccc(Cl)cc1 (stereo not given)
inactive: all assays above

CCCCCC=O
inactive: all assays above

CC1(C)[C@@H]2CC[C@]3(C2)[C@@H]1C(=O)CCC3(C)C
inactive: all assays above

C=C[Si](OCCOC)(OCCOC)OCCOC
inactive: all assays above

COC(=O)[C@H](Cc1ccccc1)NC(=O)[C@@H](N)CC(=O)O (H-Asp-Phe-OMe)
inactive: all assays above

[Cl][Sc]([Cl])[Cl]
inactive: all assays above

CCCCN1C[C@H](O)[C@@H](O)[C@H](O)[C@H]1CO
inactive: all assays above

CN1C(=O)c2ccccc2C1=O
inactive: all assays above

CC1(C)[C@@H]2CC[C@@]1(C)[C@H](O)C2
inactive: all assays above

O=C(O)c1cc(N=Nc2ccc(S(=O)(=O)Nc3ccccn3)cc2)ccc1O
inactive: all assays above
